Laboratory results from PubChem BioAssay (EPA / NIEHS).
The source made the active and inactive calls. How the source made its calls: active means hit-call score of the fitted dose curve at least 0.9, where 1 is the maximum; inactive means score below 0.9.

Columns and labels:
[1] = ATG_CRE_CIS: Attagene CIS-FACTORIAL HepG2 Assay for human cAMP Responsive Element (CRE) binding protein 3 (AID 2282926); settings: HepG2 CRE cis-reporter, Attagene multiplexed mRNA; actives raise or lower the signal
Summary of the method: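 Endogenous CRE-binding activity in HepG2 is reported through a cis-regulated transfected reporter. Following a day of exposure, mRNA levels are determined by reverse transcription PCR and fluorescent fragment analysis; fits run in both directions versus DMSO.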

[2] = molecular target: CCAAT/enhancer-binding protein beta (Homo sapiens) (UniProt P17676); assay: ATG_C_EBP_CIS: Attagene CIS-FACTORIAL HepG2 Assay for human CCAAT/Enhancer Binding Protein (C/EBP) beta (AID 2282927); settings: HepG2 Attagene cis-factorial transcription factor reporter; actives raise or lower the signal
Chain of CCAAT/enhancer-binding protein beta (Homo sapiens) (P17676 whole entry, looked up): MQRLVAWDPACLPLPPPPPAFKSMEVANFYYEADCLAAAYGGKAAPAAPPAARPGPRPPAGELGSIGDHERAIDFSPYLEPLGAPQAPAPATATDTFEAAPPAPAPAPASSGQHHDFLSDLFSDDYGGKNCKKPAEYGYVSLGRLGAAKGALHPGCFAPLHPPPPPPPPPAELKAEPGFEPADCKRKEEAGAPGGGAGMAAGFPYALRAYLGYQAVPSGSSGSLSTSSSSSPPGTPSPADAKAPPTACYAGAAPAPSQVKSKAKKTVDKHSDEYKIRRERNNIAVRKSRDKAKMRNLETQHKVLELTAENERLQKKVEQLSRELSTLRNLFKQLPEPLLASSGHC
Summary of the method: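 HepG2 transiently transfected with multiplexed reporter units under cis-regulatory promoters reporting endogenous C/EBPb activity. After 24 h exposure, reporter mRNA assayed by RT-PCR, fluorescent labelling, HpaI digestion and capillary electrophoresis; bidirectional fitting versus DMSO.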

[3] = ATG_CMV_CIS: Attagene CIS-FACTORIAL HepG2 Assay for human CMV (Internal Marker) (AID 2282928); settings: HepG2 CMV promoter reporter, transcription factor profiling; actives raise or lower the signal;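 further: endpoint acts as a background internal control marker rather than a target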
Summary of the method: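 CMV internal-marker background readout in transiently transfected HepG2 cells bearing cis-regulated reporter units. Reporter mRNA is measured 24 h after dosing by RT-PCR and capillary electrophoresis, with bidirectional fitting against DMSO.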

[4] = ATG_DR4_LXR_CIS: Attagene CIS-FACTORIAL HepG2 Assay for human Liver X Receptor (LXR), DR4 submotif (AID 2282929); settings: HepG2 Attagene DR4 cis-reporter, mRNA transcription; actives raise or lower the signal
Summary of the method: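 Total RNA from 24 h-treated, MRTU-transfected HepG2 cells underwent reverse transcription, PCR, fluorescent primer extension and restriction digestion before capillary electrophoresis. Both increases and decreases in reporter signal were fitted against DMSO.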

[5] = molecular target: Aryl hydrocarbon receptor (Homo sapiens) (UniProt P35869); assay: ATG_Ahr_CIS: Attagene CIS-FACTORIAL HepG2 Assay for human Aryl Hydrocarbon Receptor (Ahr) (AID 2282930); settings: HepG2 AhR cis-factorial reporter transcription; actives raise or lower the signal
Chain of Aryl hydrocarbon receptor (Homo sapiens) (P35869 whole entry, looked up): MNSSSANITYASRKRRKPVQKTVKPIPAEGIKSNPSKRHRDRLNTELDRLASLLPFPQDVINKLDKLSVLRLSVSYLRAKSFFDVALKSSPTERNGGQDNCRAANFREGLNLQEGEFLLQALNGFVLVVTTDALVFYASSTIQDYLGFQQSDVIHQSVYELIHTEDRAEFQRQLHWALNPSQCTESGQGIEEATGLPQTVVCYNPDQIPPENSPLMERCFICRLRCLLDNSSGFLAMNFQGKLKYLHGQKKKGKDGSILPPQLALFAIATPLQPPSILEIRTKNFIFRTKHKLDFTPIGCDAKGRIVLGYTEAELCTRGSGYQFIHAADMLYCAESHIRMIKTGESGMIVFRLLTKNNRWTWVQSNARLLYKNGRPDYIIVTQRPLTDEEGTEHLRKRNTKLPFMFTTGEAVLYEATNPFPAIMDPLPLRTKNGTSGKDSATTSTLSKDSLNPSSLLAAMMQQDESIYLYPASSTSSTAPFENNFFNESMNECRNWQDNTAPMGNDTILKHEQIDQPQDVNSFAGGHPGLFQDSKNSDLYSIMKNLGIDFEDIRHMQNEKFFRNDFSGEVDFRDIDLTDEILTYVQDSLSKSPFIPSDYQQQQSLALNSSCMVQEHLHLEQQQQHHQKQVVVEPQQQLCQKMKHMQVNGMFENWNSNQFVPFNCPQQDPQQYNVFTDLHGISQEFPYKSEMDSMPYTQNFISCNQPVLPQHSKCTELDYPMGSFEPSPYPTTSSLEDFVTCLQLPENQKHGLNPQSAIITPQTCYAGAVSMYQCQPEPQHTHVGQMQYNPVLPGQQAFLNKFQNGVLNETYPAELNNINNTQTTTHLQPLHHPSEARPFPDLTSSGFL
Summary of the method: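 HepG2 cells transiently transfected with cis-element-driven multiplexed reporter units; endogenous AhR activity read as reporter mRNA 24 h after dosing, via RT-PCR, 6-FAM labelling, HpaI digestion and capillary electrophoresis. Bidirectional fit relative to DMSO.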

[6] = ATG_AP_1_CIS: Attagene CIS-FACTORIAL HepG2 Assay for human Activator Protein 1 (AP-1) (AID 2282931); settings: HepG2 Attagene cis-factorial AP-1 reporter mRNA; actives raise or lower the signal
Summary of the method: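 HepG2, transient cis-reporter transfection; 24 h; readout RT-PCR/CE fluorescence; DMSO baseline, gain and loss fitted.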

[7] = ATG_AP_2_CIS: Attagene CIS-FACTORIAL HepG2 Assay for human Activator Protein 2 (AP-2) (AID 2282932); settings: HepG2 AP-2 cis-reporter, Attagene transcription factor profiling; actives raise or lower the signal
Summary of the method: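 HepG2 cells transiently transfected with cis-element reporter units and exposed for 24 h. Reporter mRNA measured by RT-PCR, FAM labelling, HpaI digestion and capillary electrophoresis. Changes in either direction fitted relative to DMSO.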

[8] = ATG_BRE_CIS: Attagene CIS-FACTORIAL HepG2 Assay for human Bone Morphogenetic Protein (BMP) Response Element (BRE) (AID 2282933); settings: HepG2 BMP response element reporter, Attagene transcription factor profiling; actives raise or lower the signal
Summary of the method: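 Endogenous transcription factor activity read in transiently transfected HepG2 cells after 24 h chemical exposure. Bidirectional curve fitting against DMSO; readout is reporter transcript level by RT-PCR with capillary electrophoresis of labelled products.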

[9] = molecular target: Retinoic acid receptor alpha (Homo sapiens) (UniProt P10276); assay: ATG_DR5_RAR_CIS: Attagene CIS-FACTORIAL HepG2 Assay for human Retinoic Acid Receptor Alpha (RARE), DR5 submotif (AID 2282934); settings: HepG2 Attagene cis-factorial RARE DR5 reporter, mRNA; actives raise or lower the signal
Chain of Retinoic acid receptor alpha (Homo sapiens) (P10276 whole entry, looked up): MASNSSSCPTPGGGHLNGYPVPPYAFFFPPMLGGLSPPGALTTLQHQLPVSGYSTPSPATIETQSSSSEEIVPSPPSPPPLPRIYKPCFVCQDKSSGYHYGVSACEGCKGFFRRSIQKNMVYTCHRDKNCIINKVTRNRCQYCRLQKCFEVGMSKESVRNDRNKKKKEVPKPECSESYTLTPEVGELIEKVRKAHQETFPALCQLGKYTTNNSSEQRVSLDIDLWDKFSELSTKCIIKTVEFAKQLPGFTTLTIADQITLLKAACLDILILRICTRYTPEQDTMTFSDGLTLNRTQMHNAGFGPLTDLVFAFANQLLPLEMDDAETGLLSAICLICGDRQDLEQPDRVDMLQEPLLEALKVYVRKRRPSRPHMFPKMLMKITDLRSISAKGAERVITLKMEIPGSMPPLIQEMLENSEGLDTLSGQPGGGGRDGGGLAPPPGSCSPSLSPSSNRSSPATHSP
Summary of the method: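 HepG2 cells transiently transfected with multiplexed reporter units; DR5 cis-element drives reporter through endogenous transcription factors. After 24 h dosing, reporter mRNA quantified by RT-PCR, fluorescent labeling, HpaI digestion and capillary electrophoresis; bidirectional fitting versus DMSO.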

[10] = molecular target: Transcription factor E2F1 (Homo sapiens) (UniProt Q01094); assay: ATG_E2F_CIS: Attagene CIS-FACTORIAL HepG2 Assay for human E2F Transcription Factor 1 (AID 2282935); settings: HepG2 Attagene cis-reporter, E2F reporter RNA transcripts; actives raise or lower the signal
Chain of Transcription factor E2F1 (Homo sapiens) (Q01094 whole entry, looked up): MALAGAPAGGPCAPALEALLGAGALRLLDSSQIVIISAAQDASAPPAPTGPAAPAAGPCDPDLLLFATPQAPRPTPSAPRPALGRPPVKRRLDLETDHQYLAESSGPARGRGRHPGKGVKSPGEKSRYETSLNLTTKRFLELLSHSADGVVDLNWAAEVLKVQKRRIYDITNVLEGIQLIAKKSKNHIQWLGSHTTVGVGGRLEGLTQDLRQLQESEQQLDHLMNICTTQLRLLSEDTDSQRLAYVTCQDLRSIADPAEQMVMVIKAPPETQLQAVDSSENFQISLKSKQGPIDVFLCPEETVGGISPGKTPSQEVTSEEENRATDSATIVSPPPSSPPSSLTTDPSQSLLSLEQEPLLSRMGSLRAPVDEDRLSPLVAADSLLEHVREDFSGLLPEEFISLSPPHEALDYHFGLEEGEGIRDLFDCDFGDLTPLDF
Summary of the method: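 Endogenous E2F1 activity read through cis-promoter reporter units transfected into HepG2. After 24 h compound treatment, reporter mRNA measured by RT-PCR, HpaI digestion and capillary electrophoresis. Bidirectional fit versus DMSO.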

[11] = ATG_M_61_CIS: Attagene CIS-FACTORIAL HepG2 Assay for M61 Transcription Factor (Internal Marker) (AID 2282937); settings: HepG2 Attagene CIS-FACTORIAL M61 internal marker reporter; actives raise or lower the signal
Summary of the method: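 Transfect HepG2 with MRTUs; dose 24 h; isolate RNA; reverse-transcribe with DNase I treatment; PCR-amplify, FAM-label and cut with HpaI for 2 h at 37 C; resolve by CE. Bidirectional fitting against DMSO.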

[12] = ATG_EGR_CIS: Attagene CIS-FACTORIAL HepG2 Assay for human Early Growth Response 1 (EGR1) (AID 2282938); settings: HepG2 Attagene CIS-FACTORIAL EGR reporter mRNA; actives raise or lower the signal
Summary of the method: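 After a 24 h treatment of transiently transfected HepG2 cells, total RNA was reverse-transcribed and reporter sequences PCR-amplified, labelled and run on capillary electrophoresis. Reporters sit under cis-regulatory promoters sensing endogenous factors.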

[13] = ATG_M_19_CIS: Attagene CIS-FACTORIAL HepG2 Assay for M19 Transcription Factor (Internal Marker) (AID 2282939); settings: HepG2 Attagene CIS-FACTORIAL M19 internal marker reporter; actives raise or lower the signal
Summary of the method: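 Internal marker readout, fitted in both directions against DMSO, from HepG2 cells carrying transfected cis-element reporter constructs; RT-PCR and capillary electrophoresis of reporter mRNA after 24 h exposure.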

[14] = ATG_ERE_CIS: Attagene CIS-FACTORIAL HepG2 Assay for Estrogen Response Element (ERE) (AID 2282940); settings: HepG2 ERE cis-reporter, Attagene RNA transcript; actives raise or lower the signal
Summary of the method: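 After 24 h compound treatment, RNA from transfected HepG2 cells was reverse-transcribed, reporter cDNA PCR-amplified, FAM-labelled, HpaI-cut and resolved by capillary electrophoresis. ERE-driven cis reporter transcripts reflect endogenous factors; gain or loss scored against DMSO.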

[15] = ATG_Ets_CIS: Attagene CIS-FACTORIAL HepG2 Assay for human Erythroblast Transformation Specific (ETS) (AID 2282941); settings: HepG2 ETS cis-reporter transcription, actives raise or lower the signal
Summary of the method: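 HepG2 cells transfected with multiple cis-regulated reporter units measuring endogenous ETS-driven transcription, 24 h after dosing. Reporter mRNA quantified by RT-PCR with capillary electrophoresis; bidirectional fit relative to DMSO.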

[16] = molecular target: Hepatocyte nuclear factor 3-beta (Homo sapiens) (UniProt Q9Y261); assay: ATG_FoxA2_CIS: Attagene CIS-FACTORIAL HepG2 Assay for human Forkhead box A2 (FOXA2) (AID 2282942); settings: HepG2 cis-reporter transcription factor activity, 24 h; actives raise or lower the signal
Chain of Hepatocyte nuclear factor 3-beta (Homo sapiens) (Q9Y261 whole entry, looked up): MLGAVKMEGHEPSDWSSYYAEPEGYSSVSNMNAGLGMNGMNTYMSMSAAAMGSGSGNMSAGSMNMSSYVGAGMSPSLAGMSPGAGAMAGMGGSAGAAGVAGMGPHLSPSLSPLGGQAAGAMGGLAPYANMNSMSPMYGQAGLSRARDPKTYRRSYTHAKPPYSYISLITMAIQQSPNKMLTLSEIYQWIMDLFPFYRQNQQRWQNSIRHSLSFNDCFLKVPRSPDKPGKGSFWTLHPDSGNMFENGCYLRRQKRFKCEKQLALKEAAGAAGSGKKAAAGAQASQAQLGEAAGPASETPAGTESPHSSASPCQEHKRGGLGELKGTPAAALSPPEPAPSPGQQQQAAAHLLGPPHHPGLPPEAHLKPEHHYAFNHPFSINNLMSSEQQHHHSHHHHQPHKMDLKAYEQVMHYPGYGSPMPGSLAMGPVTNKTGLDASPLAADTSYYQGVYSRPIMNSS
Summary of the method: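 24 h dosing of HepG2 bearing cis-reporter constructs; mRNA readout by RT-PCR/CE fluorescence; bidirectional fit, DMSO baseline.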

[17] = ATG_FoxO_CIS: Attagene CIS-FACTORIAL HepG2 Assay for human Forkhead box O (FoxO) (AID 2282943); settings: HepG2 Attagene cis-reporter, FoxO element, mRNA; actives raise or lower the signal
Summary of the method: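 HepG2 cells transiently transfected with cis-element-driven reporter units report endogenous FoxO activity. After 24 h chemical exposure, reporter mRNA quantified by RT-PCR, fluorescent labeling, HpaI digestion and capillary electrophoresis; bidirectional fit versus DMSO.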

[18] = ATG_GATA_CIS: Attagene CIS-FACTORIAL HepG2 Assay for human GATA Binding Protein (AID 2282944); settings: HepG2 GATA cis-element reporter, Attagene multiplex mRNA; actives raise or lower the signal
Summary of the method: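 Reporter transcripts from a GATA cis-regulated unit, among multiplexed reporters in transfected HepG2 cells, were measured by RT-PCR with capillary electrophoresis after 24 h dosing. Induction or loss scored relative to DMSO.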

[19] = ATG_GLI_CIS: Attagene CIS-FACTORIAL HepG2 Assay for human Zinc Finger Protein GLI1 (AID 2282945); settings: HepG2, Attagene cis-factorial reporter mRNA, GLI element; actives raise or lower the signal
Summary of the method: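 Transiently transfected HepG2 cells report endogenous transcription factor activity via cis-element-driven reporter units. After 24 h compound exposure, reporter mRNA was measured by RT-PCR with capillary electrophoresis; bidirectional fitting against DMSO baseline.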

[20] = ATG_E_Box_CIS: Attagene CIS-FACTORIAL HepG2 Assay for human Enhancer Box (E-box) (AID 2282936); settings: HepG2 E-box cis-reporter transcription, actives raise or lower the signal
Summary of the method: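 HepG2 cells transiently transfected with multiplexed cis-element reporter units, dosed 24 h; reporter mRNA quantified by RT-PCR, 6-FAM labelling, HpaI digestion and capillary electrophoresis. E-box (USF1) signal fitted bidirectionally vs DMSO.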

Measured: AC50

C/C=C\C/C=C/CCCCCCCCOC(C)=O
active: [4] 122 µM | [6] 134 µM | [8] 67.9 µM | [12] 100 µM
not listed: [20]
inactive: all other assays above

COCCOCCOCCOCCOC
not listed: [12] | [20]
inactive: all other assays above

O=c1n(CCO)c(=O)n(CCO)c(=O)n1CCO
not listed: [7] | [16]
inactive: all other assays above

Nc1ccc(N)c(Cl)c1
active: [1] 49.6 µM | [3] 9.98 µM | [5] 1.99 µM | [6] 18.1 µM | [20] 33.5 µM | [14] 2.65 µM
not listed: [9] | [15] | [16]
inactive: all other assays above

Cn1c(=O)[nH]c2ncn(C)c2c1=O
not listed: [11] | [16] | [20]
inactive: all other assays above

O=C1CCCC(=O)O1
not listed: [18] | [20]
inactive: all other assays above

Nc1ccc(N=Nc2ccccc2)c(N)n1
active: [4] 48.5 µM | [5] 23.5 µM | [20] 70.9 µM | [12] 70.5 µM
not listed: [9]
inactive: all other assays above
